ALOX12 inhib: 12-hLO (ALOX12) enzyme inhibition; P18054; purified 12-hLO, xylenol orange hydroperoxide absorbance; Potency, µM (highest dose often 57.1 µM), without a hit: at the top dose activity change, negative = inhibition, usual class: inhibitors; AID 1452; 0.12% of 150,000 active; further: potency means the concentration at half of the fitted maximal effect; nearly all actives have a fitted effect of over 55% in size
Target sequence (P18054 whole entry, looked up): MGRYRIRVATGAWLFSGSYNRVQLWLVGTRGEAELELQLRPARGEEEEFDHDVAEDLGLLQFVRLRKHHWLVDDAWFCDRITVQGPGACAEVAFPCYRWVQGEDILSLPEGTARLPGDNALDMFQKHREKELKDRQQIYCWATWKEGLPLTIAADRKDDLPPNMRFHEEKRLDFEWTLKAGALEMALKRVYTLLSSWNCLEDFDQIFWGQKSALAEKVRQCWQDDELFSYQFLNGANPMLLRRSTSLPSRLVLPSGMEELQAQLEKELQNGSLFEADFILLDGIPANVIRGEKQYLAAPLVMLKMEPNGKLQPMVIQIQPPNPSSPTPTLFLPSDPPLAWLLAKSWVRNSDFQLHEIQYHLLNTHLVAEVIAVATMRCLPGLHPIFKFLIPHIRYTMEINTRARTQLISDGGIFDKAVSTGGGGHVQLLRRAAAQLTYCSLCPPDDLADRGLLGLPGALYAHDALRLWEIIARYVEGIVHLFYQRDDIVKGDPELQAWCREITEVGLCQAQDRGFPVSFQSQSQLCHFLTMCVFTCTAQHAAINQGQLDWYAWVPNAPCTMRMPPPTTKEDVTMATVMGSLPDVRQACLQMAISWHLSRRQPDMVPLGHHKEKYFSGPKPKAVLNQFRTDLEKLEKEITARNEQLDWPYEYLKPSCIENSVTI
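Hydroperoxide formation by human 12-lipoxygenase from 40 uM arachidonic acid was followed colorimetrically via ferric-xylenol orange complex, using the 573/405 nm absorbance ratio. Enzyme concentration was 150 nM, with 30 min reaction at room temperature.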
IMPase Li cell: IMPase inhibition in cells with lithium potentiation; Potency, µM (highest dose often 59.4 µM), without a hit: top-dose activity, negative = IMPase inhibition, usual class: inhibitors; CHO-M1 cells, IP1 TR-FRET (IP-One), carbachol + lithium; 0.35% of 210,000 active;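 further: IP1 builds up when IMPase is blocked and the TR-FRET signal falls; potency means the concentration at half of the fitted maximal effect; plate controls were basal vehicle for no effect and high inhibitor control for full effect; nearly all actives have a fitted effect of over 50% in size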
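Readout is a homogeneous TR-FRET IP1 immunoassay (Ex 320, Em 665 and 620), where raised cytosolic IP1 lowers signal. Cells were CHO-M1 treated 30 min at 37C with test compounds plus a little lithium; AC50 values came from Hill-equation fitting.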
PNC inhibitor: perinucleolar compartment assembly inhibition; AID 2417; 3.1% of 140,000 active; activity change (PNC), negative = inhibition, % at 10 µM; PC3M PTB-GFP, PNC prevalence imaging, 16 h; active compounds read low;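 active means readout at or below -70, meaning at least 70% loss of cells showing the perinucleolar compartment, a nuclear body marking cancer cells; inconclusive means readout between -30 and a set limit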;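 further: plate controls were DMSO wells for no effect and camptothecin positive control wells for full effect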
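PC3M cells stably expressing PTB-GFP, 750–1000 cells/well, treated 16 h at 37 °C with compound (23 nl of library stock), in duplicate. After paraformaldehyde fixation and Hoechst stain, imaged at 20x; PNC prevalence scored by image analysis.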
HPGD inh: blocks human HPGD enzyme activity | 4.3% of 150,000 active | Potency, µM, inactives show at the top dose activity change, negative = inhibition, hits mostly inhibitors | purified HPGD, NADH fluorescence kinetic, PGE2 substrate; active means well fitted inhibition curve with a large enough effect, not every such curve was filed as active; inconclusive means small, poorly fitted or top-dose-only effect, or another doubt; inactive means no such curve, though single readings can be large or run the other way; further: potency means the concentration at half of the fitted maximal effect
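20 nM HPGD preincubated 15 min at room temperature with compound in 50 mM Tris-HCl pH 8, 0.01% Tween 20. Started with 1 mM NAD+ and 30 uM prostaglandin E2; NADH fluorescence (360/450 nm) read 5 times over 30-s intervals, last minus first.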
IMPase cell inh: IMPase inhibition in cells. P97697. CHO-M1 cells, IP1 accumulation, HTRF TR-FRET ratio. inhibition (IP1 accumulation), % at 46.1 µM. 120,000 tested, under 10 active; active means well fitted curve in the direction sought with a large enough effect in the signal ratio, not every such curve was filed as active; inconclusive means small, poorly fitted or top-dose-only effect, or a change in a side signal; inactive means no such curve, though single readings can be large or run the other way; the % refers to the signal ratio;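 further: cells stimulated with carbachol in lithium chloride buffer; plate controls were DMSO basal wells for no effect and reference inhibitor wells for full effect; higher means more IMPase inhibition seen as more IP1 and lower FRET ratio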
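The IP-One HTRF competitive assay in carbachol-stimulated CHO-M1 cells quantifies cellular IP1. Compounds spanned up to 46 uM final, and activity is expressed as AC50 from concentration-response fits of the ratio and donor data.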
ALDH1A1 block: ALDH1A1 (human) enzyme inhibition | P00352 | Purified ALDH1A1, NADH fluorescence, propionaldehyde substrate | Potency, µM (titrated, usually from 75.3 µM), for the others: top-dose activity, negative = inhibition, most hits filed as inhibitors | 7.3% of 220,000 active; active means well fitted inhibition curve with a large enough effect, not every such curve was filed as active; inconclusive means small, poorly fitted or top-dose-only effect, or another doubt; inactive means no such curve, though single readings can be large or run the other way;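 further: potency means the concentration at half of the fitted maximal effect; plate controls were no enzyme wells and a reference inhibitor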
Starred values were filed as active, the others as inactive; ! = not confirmed by another sample; [ ] = dose if it differs, or a comment. Rows were chosen to be rich in hits. Some 11% of all compounds tested hit in one or more screens of this group. Unless noted, the call rests on the fitted dose curve; in most records, active means well fitted curve in the direction sought with a large enough effect; inconclusive means small, poorly fitted or top-dose-only effect, or another doubt; inactive means no such curve, though single readings can be large; an effect the other way counts as inactive or inconclusive. Unless noted, on the % scale 0 is the no-effect control and ±100 the full control effect.

How did O=c1cc(-c2cc(O)c(O)c(O)c2)oc2cc(O)cc(O)c12 do in these assays?
ALOX12 inhib: -26%; IMPase Li cell: 24%; HPGD inh: inconclusive; ALDH1A1 block: inconclusive

What do the screens show for `CCC(=O)N1CCc2cc(Br)cc(S(=O)(=O)CCC(=O)NCc3ccco3)c21`?
ALOX12 inhib: 1%; IMPase Li cell: 8%; PNC inhibitor: -119*; HPGD inh: -7%; IMPase cell inh: 2; ALDH1A1 block: -8%

How did CC(C)C[C@@H](CC(=O)N[C@@H](CCC(=O)O)CC(=O)O)NC(=O)[C@@H]1CNCC[C@H]1NC(=O)C[C@@H](NC(=O)C[C@H](Cc1ccccc1)NC(=O)[C@@H]1CNCC[C@H]1N)C(C)C do in these assays?
ALOX12 inhib: -1%; IMPase Li cell: 24%; HPGD inh: -12%; ALDH1A1 block: inconclusive

Results for COc1ccc(OC)c(NC(=O)CN(c2ccccc2OC)S(=O)(=O)c2ccc(C)cc2)c1 ?
IMPase cell inh: 6

How did CCc1ccc(/C=N/NC(=O)c2cc(-c3ccncc3)nc3ccccc23)s1 do in these assays?
ALOX12 inhib: 3%; IMPase Li cell: 13%; PNC inhibitor: -110*; HPGD inh: -26%; ALDH1A1 block: 18%

Results for c1coc(CN(Cc2cccs2)Cc2nnnn2C2CCCCC2)c1 ?
ALOX12 inhib: -11%; IMPase Li cell: 5%; PNC inhibitor: -100*; HPGD inh: -16%; IMPase cell inh: 6; ALDH1A1 block: inconclusive

How did COC(=O)[C@H](COC(C)(C)C)NC(=O)O[C@@H]1C(=O)c2ccc(OC)cc2O[C@H]1c1cccc(C(F)(F)F)c1 do in these assays?
IMPase Li cell: -4%; HPGD inh: -7%; ALDH1A1 block: -2%

How did Cc1ccccc1Nc1nnc(SCC2CCCCO2)s1 (stereo not drawn) do in these assays?
ALOX12 inhib: -6%; IMPase Li cell: 2%; PNC inhibitor: inconclusive; HPGD inh: -19%; ALDH1A1 block: 0%

How did Cc1ccc(N2C(=O)CS(=O)C(c3ccccc3)C2=O)cc1C (stereo not drawn) do in these assays?
IMPase Li cell: 6%; ALDH1A1 block: 3.5µM*

What do the screens show for `CCN(CC)c1nc(-c2ccccc2)ncc1S(=O)(=O)c1ccc(C)cc1`?
IMPase Li cell: 9%; ALDH1A1 block: inconclusive

Results for Cc1ccc(C(=O)c2cc([N+](=O)[O-])ccc2N2CCOCC2)cc1C ?
ALOX12 inhib: -14%; IMPase Li cell: 16%; PNC inhibitor: inconclusive; HPGD inh: -16%; ALDH1A1 block: 32µM*

Results for CN1CCCC2(CCN(C(=O)c3cnccn3)CC2)C1 ?
ALOX12 inhib: 4%; IMPase Li cell: 12%; HPGD inh: -10%; ALDH1A1 block: 4%

How did Cc1cc(C)cc(OC(C)C(=O)Nc2c(C(=O)c3ccccc3)oc3ccccc23)c1 (stereo not drawn) do in these assays?
IMPase cell inh: 18

Results for CCCCc1c(O)nc2sc3cc(OC)ccc3n2c1=O ?
ALOX12 inhib: 2%; IMPase Li cell: 18%[38.3 µM]; PNC inhibitor: -13; HPGD inh: 16µM*; IMPase cell inh: -1; ALDH1A1 block: 4%

What do the screens show for `CCn1nnnc1-c1ccc(OC)c(S(=O)(=O)Nc2ccc(C(=O)OC)cc2)c1`?
ALOX12 inhib: -1%; IMPase Li cell: 20%[38.3 µM]; PNC inhibitor: inconclusive; HPGD inh: -8%; IMPase cell inh: 25; ALDH1A1 block: 7.1µM*

What do the screens show for `CC(C)(C)SCCNS(=O)(=O)c1ccc2ccccc2c1`?
ALOX12 inhib: -23%; IMPase Li cell: 5%[38.3 µM]; PNC inhibitor: 14; HPGD inh: -21%; IMPase cell inh: 4; ALDH1A1 block: 15µM*

How did Cc1ccc(S(=O)(=O)N2CCN(C(=O)C3Cc4ccccc4CN3C(=O)c3ccco3)CC2)cc1 (stereo not drawn) do in these assays?
ALOX12 inhib: 12%; IMPase Li cell: 7%[38.3 µM]; PNC inhibitor: 67; HPGD inh: -10%; IMPase cell inh: -1; ALDH1A1 block: 8.9µM*

What do the screens show for `COC(=O)c1sc(N2C(=O)c3oc4ccc(C)cc4c(=O)c3C2c2ccc(O)c(OC)c2)nc1C` (stereo not drawn)?
IMPase cell inh: -5

How did COc1ccc(Cl)cc1-c1ccc(C(=O)O)o1 do in these assays?
ALOX12 inhib: 0%[0.00818 µM]; IMPase Li cell: 2%; HPGD inh: inconclusive; ALDH1A1 block: inconclusive

What do the screens show for `CCOC(=O)C1=C(Cc2ccc(OC)cc2)C(=O)c2ccccc2C1=O`?
ALOX12 inhib: -21%; IMPase Li cell: 38%[38.3 µM]; PNC inhibitor: -21; HPGD inh: 32µM*; IMPase cell inh: 9; ALDH1A1 block: inconclusive

How did COc1cc2nncc(SCc3ccc(Cl)c(Cl)c3)c2cc1OC do in these assays?
ALOX12 inhib: 2%[11.4 µM]; IMPase Li cell: -7%; HPGD inh: -5%; ALDH1A1 block: -13%[13.5 µM]

How did O=C(/C=C/N1CCOCC1)c1cc2ccccc2o1 do in these assays?
ALOX12 inhib: -2%; IMPase Li cell: 33%[38.3 µM]; PNC inhibitor: 35; HPGD inh: -14%; IMPase cell inh: -14[1.84 µM]; ALDH1A1 block: 18µM*

What do the screens show for `CCOC(=O)CN1C(=O)C(O)(CC(=O)c2ccc3c(c2)CCCC3)c2ccccc21` (stereo not drawn)?
ALOX12 inhib: -6%; IMPase Li cell: -1%; PNC inhibitor: -4; HPGD inh: -4%; IMPase cell inh: -12; ALDH1A1 block: 10µM*

What do the screens show for `COc1cc2c(cc1OC)-c1nnnn1C(C)(C)C2`?
ALOX12 inhib: -2%; IMPase Li cell: 24%[38.3 µM]; PNC inhibitor: 17; HPGD inh: -10%; IMPase cell inh: 4; ALDH1A1 block: inconclusive

Results for C/C=C/c1ccc(OCCOc2cc(C=O)ccc2OC)c(OC)c1 ?
ALOX12 inhib: -4%; IMPase Li cell: 5%; PNC inhibitor: -113*; HPGD inh: -16%; ALDH1A1 block: -11%

What do the screens show for `COCCCn1c(SCC(=O)Nc2sc3c(c2C#N)CCCC3)nnc1-c1ccncc1`?
ALOX12 inhib: -18%; IMPase Li cell: 4%; PNC inhibitor: 0; HPGD inh: inconclusive; IMPase cell inh: -8; ALDH1A1 block: 20µM*

How did CCOc1ccc(CN(CCc2ccc3c(c2)OCO3)Cc2cc(OC)cc(OC)c2)cc1 do in these assays?
IMPase cell inh: 7

What do the screens show for `CCCN(CCC)C(=O)COc1cc(=O)n(CC)c2ccccc12`?
ALOX12 inhib: -2%; IMPase Li cell: 8%; PNC inhibitor: -19; HPGD inh: 25µM*; IMPase cell inh: 1; ALDH1A1 block: -7%

How did COc1ccc(C(=O)N2CCC3(CCCN(C(=O)Nc4cccc(C#N)c4)C3)CC2)cc1 do in these assays?
ALOX12 inhib: -4%; IMPase Li cell: -31%; HPGD inh: -5%; ALDH1A1 block: inconclusive
